Test results: PubChem BioAssay AID1851 (National Center for Advancing Translational Sciences (NCATS), 2009)
“And” between values parts separate entries of the source, which are not always exact repeats. Equal values may be shown once. Among all 16,000 compounds or so, about 2,600 (16%) were called active. Another 20% or so got no clear call; they are omitted. Calls come from the whole dose curve; as a rule, active = well fitted curve in the direction sought with a large enough effect; inconclusive = small, poorly fitted or top-dose-only effect, or effect the other way; inactive = no such curve, though single readings can be large or run the other way. The list is a sample of the results. Some compounds were tested as several samples or in several runs, with calls that do not always agree.

target: Cytochrome P450 2D6 (Homo sapiens) (UniProt P10635); assay: Cytochrome panel assay with activity outcomes; conditions: recombinant CYP, pro-luciferin dealkylation, luminescence, p450-cyp2d6; series mostly up to 57.1 µM; activity, negative = inhibition: at the top concentration
% is set by controls: 0 for no effect and ±100 for the full control effect.

Sequence of Cytochrome P450 2D6 (Homo sapiens) (P10635 whole entry, looked up): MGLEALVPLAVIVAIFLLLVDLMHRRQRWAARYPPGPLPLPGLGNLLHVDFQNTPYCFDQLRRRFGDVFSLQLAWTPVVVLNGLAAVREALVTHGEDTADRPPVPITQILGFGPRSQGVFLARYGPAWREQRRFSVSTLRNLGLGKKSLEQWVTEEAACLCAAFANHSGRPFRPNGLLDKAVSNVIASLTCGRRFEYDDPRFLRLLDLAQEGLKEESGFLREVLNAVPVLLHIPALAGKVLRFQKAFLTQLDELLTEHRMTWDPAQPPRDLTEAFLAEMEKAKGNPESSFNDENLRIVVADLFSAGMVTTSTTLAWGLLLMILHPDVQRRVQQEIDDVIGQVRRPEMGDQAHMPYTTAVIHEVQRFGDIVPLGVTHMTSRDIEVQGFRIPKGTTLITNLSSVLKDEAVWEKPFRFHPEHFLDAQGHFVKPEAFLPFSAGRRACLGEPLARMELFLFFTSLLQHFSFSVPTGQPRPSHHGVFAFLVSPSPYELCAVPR

Row | Compound | activity, negative = inhibition | AC50
1 | CCOC(=O)N1CCN(C(=O)c2cccn3c(=O)c4cc(Cl)ccc4nc23)CC1 | -19.7% (inactive) | 
2 | Cc1ccc(S(=O)(=O)N2CCC(C(=O)NCCCOC(C)C)CC2)cc1 | 0.448% (inactive) | 
3 | COC(=O)CCC(=O)Nc1cccc2ccccc12 | 3.01% (inactive) | 
4 | CCOC(=O)c1cc2c(C)n(-c3ccc(C)cc3)c(C)c2ccc1=O | -13.2% (inactive) | 
5 | O=C(O)/C(=C\c1ccccc1)c1ccccc1 | -2.29% [at 11.4 µM] (inactive) | 
6 | O=C(c1csnn1)N1CCC2(CCCN(c3ccc(-c4ccccc4)cc3)C2)CC1 | -2.24% (inactive) | 
7 | COc1ccc(-c2nc3cnc(OC)nc3n(C)c2=O)cc1 | -0.979% (inactive) | 
8 | CCOC(=O)C1=C(N)Oc2ccc(Br)cc2[C@@H]1[C@@H](C#N)C(=O)OCC | -1.13% (inactive) | 
9 | COC(=O)[C@H](Cc1ccccc1)NC(=O)[C@@H](C)CO | 3.71% [at 11.4 µM] (inactive) | 
10 | O=C(c1cnccn1)N1CCC2(CC1)CCN(c1ncccn1)CC2 | -11.6% (inactive) | 
11 | Cc1nnc(NC(=O)c2oc3c(ccc4ccccc43)c2C)s1 | 4.25% (inactive) | 
12 | Cn1cc(-c2nc3cncnc3n(Cc3ccc(F)cc3)c2=O)c2ccccc21 | 11.3% (inactive) | 
13 | CC(C(=O)NC1CCCC1)N(C(=O)c1snc(C(N)=O)c1N)c1ccc2c(c1)OCCO2 (configuration not stated) |  | 14.1 µM (active)
14 | O=C(CP(=O)(c1ccccc1)c1ccccc1)Nn1cnnc1 | 24% (inactive) | 
15 | Nc1nc2c(c(=O)[nH]1)CN(c1ccc(S(N)(=O)=O)cc1)CN2 | -2.27% [at 11.4 µM] (inactive) | 
16 | CCc1c(C)c2c(C)[nH]nc2oc1=O | -6.95% (inactive) | 
17 | O=C(COc1ccc(Cl)cc1)N1CCN(Cc2ccc3c(c2)OCO3)CC1 |  | 0.2 µM (active)
18 | Cc1ccc(S(=O)(=O)N[C@H]2COC(=O)CC=C[C@@H](C)[C@H]3C=C[C@H](O)[C@@H](COC(=O)CC=C[C@H]2C)O3)cc1 | -6.53% [at 11.4 µM] (inactive) and 13.3% [at 11.4 µM] (inactive) | 
19 | CC1CCN(C(=O)Nc2ccc3nsnc3c2)CC1 | 4.11% (inactive) | 
20 | CC(C)C(=O)NC(=S)Nc1ccccc1C(=O)Nc1ccccc1 | 0.519% (inactive) | 
21 | Cc1cc(NC(=O)CN2C(=O)NC(C)(c3ccc(OC(F)F)cc3)C2=O)no1 (configuration not stated) | -3.78% (inactive) | 
22 | CC(=O)Nc1ccc(C2=NN(CC#N)C(=O)SC2)cc1 | -16.9% (inactive) | 
23 | N#CC1=C(SCC(N)=O)NC2=C(C(=O)c3ccccc32)C1c1ccc(Cl)cc1 (configuration not stated) | -26.9% (inactive) | 

Row | Compound | activity, negative = inhibition | AC50
24 | Cc1cc(C2C(C#N)=C(N)Oc3n[nH]c(C)c32)c(C)s1 (configuration not stated) | -4.36% (inactive) | 
25 | Cc1noc(C)c1C(=O)N1CCC2(CC1)CN(c1ncccn1)C2 | 4.38% (inactive) | 
26 | CC(=NCCN1CCN(C(=S)Nc2ccccc2)CC1)C1=C(O)CC(C)(C)CC1=O | 7.76% (inactive) | 
27 | O=C(c1ccccc1)c1ccc2nc(-c3ccc(NC(=O)c4ccccc4F)cc3)[nH]c2c1 | -12.1% (inactive) | 
28 | O=C(CSCc1ccc(Cl)cc1)Nc1ccc2c(c1)OCCO2 |  | 3.98 µM (active)
29 | CN(C)C(=O)c1ccc(-c2cncnc2NCc2cccnc2)cc1 | -19.7% (inactive) | 
30 | COCCNC(=O)C1CC(c2cccc(OC)c2)=NO1 (configuration not stated) | -0.287% (inactive) | 
31 | O=C(Nc1ccc(Cl)cc1)NC1CCCCC1 | -2.71% (inactive) | 
32 | COc1ccccc1-c1nccc(NC2CCNCC2)n1 | -3.43% (inactive) | 
33 | CC(C)COCC1CC2(CC(C)(c3csc(N)n3)OC2=O)C(=O)O1 (configuration not stated) | -21.1% (inactive) | 
34 | Clc1ccccc1-c1nc(NC2CCNCC2)c2ccccc2n1 | 2.72% (inactive) | 
35 | Cc1ccc(C(=O)N(CN2CCCC2=O)c2ccccc2)cc1C | -0.523% (inactive) | 
36 | CCN1CCC[C@@H]1CNC(=O)c1cc(S(N)(=O)=O)ccc1OC | -10.7% (inactive) | 
37 | CC(C)(C)c1nc(SCC(=O)Nc2ccc(N3CCOCC3)cc2)c2ccccc2n1 | -6.23% (inactive) | 
38 | CN(C)c1ccc(-c2cncnc2NCCc2cnc[nH]2)cc1 |  | 5.01 µM (active)
39 | O=C(Nc1ccc(Cl)cc1)OCCn1nnnc1C(c1ccccc1Cl)N1CCOCC1 (configuration not stated) |  | 15.8 µM (active)
40 | O=C(NC(NCc1ccccc1)C(Cl)(Cl)Cl)c1cccnc1 (configuration not stated) | -17.4% (inactive) | 
41 | CC(=O)OC[C@@H]1O[C@@H](O/N=C2/C[C@@H](O)[C@@H](O)[C@@H]3[C@H]4C(=O)N(c5ccc(F)cc5F)C(=O)[C@@H]4CC[C@H]23)[C@H](OC(C)=O)[C@H](OC(C)=O)[C@@H]1OC(C)=O |  | 3.16 µM (active)
42 | CCOC(=O)c1cnc2cc(-c3ccc(C)cc3)nn2c1-c1ccccc1 | 2.65% (inactive) | 
43 | C=C(C)[C@H]1CC=C(C)/C(=N/NC(=O)CNc2ccccc2OC)C1 | -13% (inactive) | 
44 | O=C(O)c1cccc(N2CCCC2=O)c1 |  | 0.251 µM (active)
45 | Oc1cc2c(cc1O)CN(C(=S)NCCc1ccc(Cl)cc1)CCC2 |  | 12.6 µM (active)
46 | Cc1nn(C)c(C(=O)NNC(=S)Nc2ccc(Cl)cc2)c1[N+](=O)[O-] | -24.6% (inactive) | 

Row | Compound | activity, negative = inhibition | AC50
47 | CC(C)CC(=O)N1CCN(Cc2cccc(F)c2)CC1 |  | 8.91 µM (active)
48 | COCCn1c(=O)c(-c2ccc(Cl)cc2)nc2cncnc21 | -16.2% (inactive) | 
49 | CCC(C)NC(=O)C1c2cc(OC)c(OC)cc2C(=O)N(C)C1c1cccs1 (configuration not stated) | 5.81% (inactive) | 
50 | COC(=O)[C@H]1C[C@@H]1[C@H](NC(=O)OCc1ccccc1)c1ccccc1 | -9.48% (inactive) | 
51 | CCCC[C@@H]1C[C@H]1C(NC(=O)c1cccs1)c1ccc(-c2ccccc2)cc1 (some centres not stated) | 4.23% (inactive) | 
52 | CC(C)(C)C(=O)OCc1cn(-c2ccc(Cl)cc2)nn1 | -28.8% (inactive) | 
53 | O=C(O)c1ccccc1Nc1ccccc1 | -2.44% (inactive) | 
54 | CN1CCc2c(c3ccccc3n2Cc2ccccc2)C1 |  | 3.16 µM (active)
55 | O=C1O[C@@H]([C@H](O)[C@H](O)[C@H](O)CO)[C@@H](O)[C@@H]1O | 7.22% [at 11.4 µM] (inactive) | 
56 | O=C(CN(c1ccccc1)S(=O)(=O)c1ccccc1[N+](=O)[O-])NN=C1CCCCCCC1 |  | 4.47 µM (active)
57 | CN1C(C(=O)Nc2ccccn2)=C(O)c2ccccc2S1(=O)=O |  | inactive and 25.1 µM (active)
58 | Cc1ccnc(NCn2nnc3ccccc32)c1 | -14.9% (inactive) | 
59 | O=S(=O)(O)c1nc2ccccc2n1Cc1ccccc1 | -9.7% (inactive) | 
60 | CCN(CC)Cc1nc2c(c(=O)[nH]1)C1(CCCC1)Cc1ccccc1-2 | -51.6% (inactive) | 
61 | CCOC(=O)Nc1ccc2c(c1)N(C(=O)CCN1CCOCC1)c1ccccc1S2 | -6.49% [at 25.6 µM] (inactive) | 
62 | N#C/C(=C\c1ccc(Cl)cc1)c1nc2ncccc2[nH]1 |  | 12.6 µM (active)
63 | COc1ccc(CCNC(=O)c2nnn(CC(=O)Nc3ccccc3C)c2N)cc1OC | -23.3% (inactive) | 
64 | Cc1cc(C)cc(C(=O)N(C)[C@H](Cc2ccc(-c3ccccc3)cc2)C(=O)N[C@@H](Cc2c[nH]c3ccccc23)C(=O)O)c1 | -5.77% (inactive) | 
65 | Cc1cccc(C)c1-n1c(SCC(=O)NCc2ccco2)nc2ccccc2c1=O |  | 28.2 µM (active)
66 | CCC(C)(C)c1ccc(Oc2cccc(C(=O)O)c2)cc1 | 13.3% [at 11.4 µM] (inactive) | 
67 | Cc1cccc(N/C(=N\S(=O)(=O)c2ccccc2)C(F)(F)F)c1 | 4.65% (inactive) | 
68 | Cc1ccc(-n2c(SCc3ccc([N+](=O)[O-])cc3)nc3ccccc3c2=O)cc1 | 11.1% (inactive) | 
69 | CCOC(=O)c1ccc(-c2ccc(/C=C(\C#N)C(=O)NCC3CCCO3)o2)cc1 (configuration not stated) | -17.3% (inactive) | 

Row | Compound | activity, negative = inhibition | AC50
70 | CCOC(=O)CC(=O)CSc1nc(-c2ccccc2)cc(-c2ccc(Cl)cc2)c1C#N | 9.93% (inactive) | 
71 | Cn1c(=O)c(-c2cc(F)cc(F)c2)nc2cnc(N3CCOCC3)nc21 | -1.51% (inactive) | 
72 | CC(=O)CSc1nnc(Cc2ccc([N+](=O)[O-])cc2)o1 | -6.4% (inactive) | 
73 | O=C(Cn1cnc([N+](=O)[O-])c1)NCc1ccc(F)cc1 | -12.5% (inactive) | 
74 | O=C(O)C[C@@H](C(=O)O)C1c2ccccc2-c2ccccc21 | 6.65% [at 11.4 µM] (inactive) | 
75 | O=C1CC[C@H](NC(=O)c2ccccc2)C(=O)N1 | 1.49% [at 11.4 µM] (inactive) | 
76 | O=C(CSc1c[nH]c2ccccc12)N1CCOCC1 | -28.8% (inactive) | 
77 | Cc1ccc(NC(=O)Nc2nc(-c3ccc(C)s3)cs2)cc1 | -3.69% (inactive) | 
78 | COc1ccc2c(c1)CCc1sc(NC(=O)c3ccc(C)cc3)nc1-2 | -10.9% (inactive) | 
79 | c1ccc2c(c1)CCCc1cc(NCCN3CCOCC3)nnc1-2 | -20.8% [at 25.6 µM] (inactive) | 
80 | Cc1ccccc1NC(=S)NC(=O)c1cc(-c2ccccc2)nc2ccccc12 | -15.6% (inactive) | 
81 | Cc1ccc(-n2c3c(c(=O)[nH]c2=O)C(C(F)(F)F)(C(F)(F)F)NC(=O)N3)cc1 | -1.45% (inactive) | 
82 | Cc1cc(/C=N\NC(=O)c2cccs2)c(C)n1-c1ccc2ncccc2c1 | -27.7% (inactive) | 
83 | CCCOc1ccccc1C1CC(=O)NC(C)=C1C(=O)OCC(C)C (configuration not stated) | 34.2% (inactive) | 
84 | O=C(NCC(c1cccs1)N1CCOCC1)c1ccco1 (configuration not stated) | -12.5% (inactive) | 
85 | COc1cc(-c2nnc(SCC3(c4ccccc4)OCCO3)o2)cc(OC)c1OC | -8.87% (inactive) | 
86 | Cc1cc(OC(=O)c2ccc(Cl)cc2Cl)nc(C)n1 | -22.9% (inactive) | 
87 | Cc1noc(C)c1COc1ccc(C(=O)NCC2CCCO2)cc1 (configuration not stated) | -5.63% (inactive) | 
88 | Cc1noc(C)c1-c1cncnc1NCCN1CCOCC1 | -18.3% (inactive) | 
89 | NC(=NCc1ccccc1)NC(=O)c1nc(Cl)c(N)nc1N |  | 15.8 µM (active) and 5.01 µM (active)
90 | COc1cc(NC(=O)c2cc3nc(-c4ccccc4)cc(-c4ccccc4)n3n2)cc(OC)c1OC | 14.1% (inactive) | 
91 | C[C@H]1COC(=O)[C@H]2CCCN2C(=O)[C@@H](C)COC(=O)[C@H](Cc2ccccc2)NC1=O | 2.57% [at 11.4 µM] (inactive) | 
92 | O=C(Nc1cc(-c2nc3ccccc3s2)ccc1Cl)c1ccc2c(c1)OCO2 | -26.9% (inactive) | 
